The results in this text go back to ChEMBL document CHEMBL3988442, “University of Dundee, Small-Polar-MMV Screening Library” (2021).

For part of these data: Potency and affinity values are given separately.

Holding throughout (set-up): scale not given: direction of the effect not stated beside the values
Experiment [1] has as its target Protein translocase subunit SecA (Escherichia coli (strain K12)) (UniProt P10408). The experiment in a line: Assay to Identify E. coli SecA ATPase Inhibitors. In kind it is functional. The settings on record: 30 µM.
In experiment [2] the target is T1, Ubiquitin-activating enzyme e1, putative (Leishmania donovani (strain BPK282A1)) (UniProt E9BSI1).
T1 sequence (whole entry): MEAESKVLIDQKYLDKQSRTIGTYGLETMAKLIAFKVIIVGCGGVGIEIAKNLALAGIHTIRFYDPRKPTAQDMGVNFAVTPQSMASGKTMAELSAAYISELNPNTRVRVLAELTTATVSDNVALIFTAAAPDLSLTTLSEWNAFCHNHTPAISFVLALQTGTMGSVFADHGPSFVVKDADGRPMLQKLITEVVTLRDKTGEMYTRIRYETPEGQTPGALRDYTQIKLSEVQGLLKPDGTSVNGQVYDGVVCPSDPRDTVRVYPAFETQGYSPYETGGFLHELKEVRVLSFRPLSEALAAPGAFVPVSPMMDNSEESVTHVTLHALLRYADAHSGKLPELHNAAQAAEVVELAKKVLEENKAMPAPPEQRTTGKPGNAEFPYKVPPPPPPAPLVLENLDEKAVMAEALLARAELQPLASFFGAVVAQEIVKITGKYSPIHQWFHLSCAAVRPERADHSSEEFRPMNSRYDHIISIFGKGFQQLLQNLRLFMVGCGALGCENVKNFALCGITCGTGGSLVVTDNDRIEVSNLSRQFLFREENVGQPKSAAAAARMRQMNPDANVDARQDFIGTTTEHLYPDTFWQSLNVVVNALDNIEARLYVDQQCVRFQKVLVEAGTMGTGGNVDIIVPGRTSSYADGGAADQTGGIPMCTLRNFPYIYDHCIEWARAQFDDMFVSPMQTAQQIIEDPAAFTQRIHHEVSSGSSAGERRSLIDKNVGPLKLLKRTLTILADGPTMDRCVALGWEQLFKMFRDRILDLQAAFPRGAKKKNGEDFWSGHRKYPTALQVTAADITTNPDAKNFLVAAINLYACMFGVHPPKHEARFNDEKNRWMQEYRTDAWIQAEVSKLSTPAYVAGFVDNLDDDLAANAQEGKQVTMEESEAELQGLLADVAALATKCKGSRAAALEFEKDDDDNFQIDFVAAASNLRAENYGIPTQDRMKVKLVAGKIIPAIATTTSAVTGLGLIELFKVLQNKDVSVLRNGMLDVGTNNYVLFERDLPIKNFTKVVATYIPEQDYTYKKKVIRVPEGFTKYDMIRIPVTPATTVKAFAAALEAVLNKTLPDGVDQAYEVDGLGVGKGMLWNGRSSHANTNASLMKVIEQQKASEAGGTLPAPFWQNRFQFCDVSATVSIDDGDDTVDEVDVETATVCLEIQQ
The experiment in a line: Leishmania donovani Ubiquitin Activating Enzyme (LdE1). The following applies: 30 µM. In kind it is functional.

Experiment [3] has as its target AMP-activated protein kinase, AMPK (Homo sapiens) (UniProt P54646+O43741+P54619+Q9UGJ0+Q9Y478+Q13131+Q9UGI9). Description: AMP-dependent Kinase enzyme assay. An in vitro enzyme assay that detects ADP turnover that is directly proportional to AMPK activity. This uses naive AMPK that is activated during the assay with MK-8722. The experiment is classed as functional. The following applies: 30 µM.

Experiment [4] concerns the target Sialic acid-binding Ig-like lectin 9 (Homo sapiens) (UniProt Q9Y336). The experiment in a line: Hs-Siglec9 ALPHAscreen SOP 20170721. The following applies: 10 µM.
A further experiment deals with Trypanosoma cruzi. The experiment in a line: Trypanosoma cruzi phosphomannomutase and mannose-1-phosphate guanylyltransferase assay. In kind it is functional. The settings on record: 10 µM.
In experiment [5] the target is T2, Arginase-2, mitochondrial (Homo sapiens) (UniProt P78540).
T2 sequence (whole entry): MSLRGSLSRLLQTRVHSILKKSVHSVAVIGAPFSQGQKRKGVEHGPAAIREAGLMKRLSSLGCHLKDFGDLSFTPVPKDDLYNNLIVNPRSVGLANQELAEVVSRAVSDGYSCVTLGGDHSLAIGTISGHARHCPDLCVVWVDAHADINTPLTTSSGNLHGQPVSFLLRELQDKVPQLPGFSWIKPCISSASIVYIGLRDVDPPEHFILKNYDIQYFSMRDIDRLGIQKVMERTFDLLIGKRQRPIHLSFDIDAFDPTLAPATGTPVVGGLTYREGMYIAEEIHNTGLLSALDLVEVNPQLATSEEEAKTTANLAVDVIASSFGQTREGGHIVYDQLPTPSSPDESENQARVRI
Description: in vitro enzyme assay to detect the production of urea directly proportional to the activity of Arginase II. Also: in the data most compounds retested in dose-response had high values. The experiment is classed as functional. The settings on record: 33.3 µM.

Experiment [6] concerns the target T3, Proteasome subunit beta (Trypanosoma cruzi) (UniProt O96673).
T3 sequence (whole entry): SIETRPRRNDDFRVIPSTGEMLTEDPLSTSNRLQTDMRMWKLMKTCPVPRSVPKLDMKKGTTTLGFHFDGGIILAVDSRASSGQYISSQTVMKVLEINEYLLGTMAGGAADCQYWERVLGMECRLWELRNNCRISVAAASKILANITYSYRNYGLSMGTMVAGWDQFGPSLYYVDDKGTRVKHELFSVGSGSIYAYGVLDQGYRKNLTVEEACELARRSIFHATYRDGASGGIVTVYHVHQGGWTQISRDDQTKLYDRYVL
The experiment in a line: Trypanosoma cruzi proteasome chymotrypsin-like activity (TcProtChymo) assay. Also: in the data most compounds retested in dose-response had high values. The experiment is classed as functional. The settings on record: 9.37 µM.

For a further experiment, the species on record is Homo sapiens. The experiment in a line: To identify inhibition of the IFN signalling (Jak-Stat) pathway via expression of an eGFP reporter gene under the control of an IFN-stimulated response element (ISRE) containing MxA promoter. In kind it is functional. The settings on record: 30 µM.
For experiment [7], the target named is T4, Tyrosyl-tRNA synthetase, putative (Trypanosoma cruzi (strain CL Brener)) (UniProt Q4DSP6).
T4 sequence (whole entry): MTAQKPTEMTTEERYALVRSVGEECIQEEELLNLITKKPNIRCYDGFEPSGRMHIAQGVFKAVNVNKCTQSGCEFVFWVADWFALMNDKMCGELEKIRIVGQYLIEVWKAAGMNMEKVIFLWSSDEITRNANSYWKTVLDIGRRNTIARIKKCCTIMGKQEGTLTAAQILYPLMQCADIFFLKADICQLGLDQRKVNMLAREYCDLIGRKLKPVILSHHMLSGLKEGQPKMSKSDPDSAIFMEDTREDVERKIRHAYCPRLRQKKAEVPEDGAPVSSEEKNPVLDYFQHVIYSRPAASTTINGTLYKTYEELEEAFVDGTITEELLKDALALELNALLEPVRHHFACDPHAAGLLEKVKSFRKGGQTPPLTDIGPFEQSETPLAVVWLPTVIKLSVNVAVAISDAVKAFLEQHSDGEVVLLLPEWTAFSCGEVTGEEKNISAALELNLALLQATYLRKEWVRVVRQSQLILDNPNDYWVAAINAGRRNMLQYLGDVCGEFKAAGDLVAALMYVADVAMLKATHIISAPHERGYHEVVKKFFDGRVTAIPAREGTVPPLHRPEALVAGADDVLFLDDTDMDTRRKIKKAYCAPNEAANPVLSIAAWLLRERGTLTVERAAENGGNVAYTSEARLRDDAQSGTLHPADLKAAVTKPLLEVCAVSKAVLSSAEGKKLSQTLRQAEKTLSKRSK
The experiment in a line: Trypanosoma cruzi tyrosyl tRNA synthetase (TcYRS) _High Tyrosine SOP. Also: in the data most compounds retested in dose-response had high values. In kind it is functional. The following applies: 30 µM.

For experiment [8], the target named is T4, Tyrosyl-tRNA synthetase, putative (Trypanosoma cruzi (strain CL Brener)). Description: Trypanosoma cruzi tyrosyl tRNA synthetase (TcYRS) SOP. The following applies: 30 µM. The experiment is classed as functional.
Experiment [9] has as its target Chromo domain-containing protein 1 (Saccharomyces cerevisiae (strain ATCC 204508 / S288c) (Baker's yeast)) (UniProt P32657). Description: ScCHD-1 Enzyme Inhibition Assay. Also: in the data most compounds retested in dose-response had high values. The experiment is classed as functional. The settings on record: 30 µM.

Chain of Protein translocase subunit SecA (Escherichia coli (strain K12)) (P10408 whole entry): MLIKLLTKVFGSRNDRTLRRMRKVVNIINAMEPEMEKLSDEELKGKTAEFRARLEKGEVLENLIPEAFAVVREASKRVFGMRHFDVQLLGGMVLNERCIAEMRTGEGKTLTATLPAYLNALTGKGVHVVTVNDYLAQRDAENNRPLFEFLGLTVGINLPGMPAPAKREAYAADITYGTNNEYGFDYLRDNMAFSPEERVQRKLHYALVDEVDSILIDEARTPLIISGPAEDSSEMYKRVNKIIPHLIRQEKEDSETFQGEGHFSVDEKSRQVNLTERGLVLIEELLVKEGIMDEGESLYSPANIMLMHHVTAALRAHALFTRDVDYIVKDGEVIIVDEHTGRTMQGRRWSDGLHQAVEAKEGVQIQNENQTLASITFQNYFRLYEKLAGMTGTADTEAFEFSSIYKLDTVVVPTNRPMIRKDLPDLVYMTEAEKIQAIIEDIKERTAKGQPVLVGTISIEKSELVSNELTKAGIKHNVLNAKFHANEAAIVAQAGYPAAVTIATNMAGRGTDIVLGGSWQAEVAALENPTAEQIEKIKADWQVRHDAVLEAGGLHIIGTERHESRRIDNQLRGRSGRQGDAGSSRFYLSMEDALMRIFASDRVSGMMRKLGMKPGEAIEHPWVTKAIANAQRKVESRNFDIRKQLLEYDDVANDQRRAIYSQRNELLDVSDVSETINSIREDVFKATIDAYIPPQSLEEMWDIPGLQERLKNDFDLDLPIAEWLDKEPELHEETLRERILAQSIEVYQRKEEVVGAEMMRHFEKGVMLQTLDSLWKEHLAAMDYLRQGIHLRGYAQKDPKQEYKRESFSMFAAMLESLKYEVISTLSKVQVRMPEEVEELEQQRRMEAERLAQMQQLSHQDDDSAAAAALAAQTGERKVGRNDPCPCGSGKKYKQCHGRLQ
Chain of Sialic acid-binding Ig-like lectin 9 (Homo sapiens) (Q9Y336 whole entry): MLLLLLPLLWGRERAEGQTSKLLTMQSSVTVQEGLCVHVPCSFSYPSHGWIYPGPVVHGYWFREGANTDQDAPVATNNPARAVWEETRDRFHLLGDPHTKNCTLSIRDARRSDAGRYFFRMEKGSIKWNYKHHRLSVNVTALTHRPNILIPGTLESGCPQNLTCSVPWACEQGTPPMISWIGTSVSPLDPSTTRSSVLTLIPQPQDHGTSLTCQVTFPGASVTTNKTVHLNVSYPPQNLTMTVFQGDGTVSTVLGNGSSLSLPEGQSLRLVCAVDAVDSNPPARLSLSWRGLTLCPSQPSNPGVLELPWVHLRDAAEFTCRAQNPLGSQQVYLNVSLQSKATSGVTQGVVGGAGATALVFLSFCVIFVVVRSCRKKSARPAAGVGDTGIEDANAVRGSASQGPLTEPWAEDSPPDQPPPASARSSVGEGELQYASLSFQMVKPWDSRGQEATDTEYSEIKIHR
Chain of Chromo domain-containing protein 1 (Saccharomyces cerevisiae (strain ATCC 204508 / S288c) (Baker's yeast)) (P32657 whole entry, the tested form may be a part): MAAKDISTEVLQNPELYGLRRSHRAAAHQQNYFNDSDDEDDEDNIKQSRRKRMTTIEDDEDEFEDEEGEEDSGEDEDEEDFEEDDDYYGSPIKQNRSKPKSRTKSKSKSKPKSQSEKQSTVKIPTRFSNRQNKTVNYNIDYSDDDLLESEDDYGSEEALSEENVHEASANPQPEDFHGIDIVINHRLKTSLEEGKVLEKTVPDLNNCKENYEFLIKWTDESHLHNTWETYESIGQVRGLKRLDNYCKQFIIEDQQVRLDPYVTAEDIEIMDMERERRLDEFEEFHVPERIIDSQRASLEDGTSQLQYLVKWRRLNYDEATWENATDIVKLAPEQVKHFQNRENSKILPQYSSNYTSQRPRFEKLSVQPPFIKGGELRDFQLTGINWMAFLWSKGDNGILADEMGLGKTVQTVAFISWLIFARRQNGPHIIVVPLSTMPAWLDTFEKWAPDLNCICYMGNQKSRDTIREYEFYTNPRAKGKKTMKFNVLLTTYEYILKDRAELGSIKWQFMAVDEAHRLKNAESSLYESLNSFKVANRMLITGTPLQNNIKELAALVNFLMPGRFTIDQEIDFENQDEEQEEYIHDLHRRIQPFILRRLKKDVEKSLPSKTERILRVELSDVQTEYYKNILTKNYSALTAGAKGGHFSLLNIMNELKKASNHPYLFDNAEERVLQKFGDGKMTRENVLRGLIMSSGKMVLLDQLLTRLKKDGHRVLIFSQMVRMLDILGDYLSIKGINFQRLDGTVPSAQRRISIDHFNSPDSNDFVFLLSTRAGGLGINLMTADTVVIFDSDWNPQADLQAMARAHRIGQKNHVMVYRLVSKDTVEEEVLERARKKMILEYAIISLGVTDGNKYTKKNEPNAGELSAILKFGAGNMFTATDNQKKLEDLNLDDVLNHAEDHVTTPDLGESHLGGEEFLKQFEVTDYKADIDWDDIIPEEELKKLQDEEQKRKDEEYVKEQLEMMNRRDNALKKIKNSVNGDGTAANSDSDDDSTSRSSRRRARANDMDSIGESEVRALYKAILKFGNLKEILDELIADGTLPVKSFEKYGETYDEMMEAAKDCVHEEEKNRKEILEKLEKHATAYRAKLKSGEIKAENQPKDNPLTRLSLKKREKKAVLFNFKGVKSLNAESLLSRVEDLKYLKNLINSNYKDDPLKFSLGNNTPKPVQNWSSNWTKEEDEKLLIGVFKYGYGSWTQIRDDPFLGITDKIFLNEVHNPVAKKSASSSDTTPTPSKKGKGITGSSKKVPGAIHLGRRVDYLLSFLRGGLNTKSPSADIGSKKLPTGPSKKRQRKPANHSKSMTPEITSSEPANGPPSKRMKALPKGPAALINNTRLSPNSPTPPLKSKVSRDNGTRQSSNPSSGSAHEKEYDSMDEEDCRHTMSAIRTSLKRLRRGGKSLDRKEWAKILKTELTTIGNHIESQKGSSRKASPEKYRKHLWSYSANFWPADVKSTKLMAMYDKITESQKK

As for `Cc1cnn(CCC(=O)N2CCC(Nc3cccnn3)CC2)c1`, the Percent Effect was -6.66% in [1]; 5.41% in experiment [2]; 1.21% in [3]; 3.62% in experiment [4]; -5% in the experiment with Trypanosoma cruzi; -2% in experiment [5]. Also, the Percent Effect in experiment [6] was -3.6%; in the experiment listed under Homo sapiens it was 16.4%; in experiment [7], 0.493%; in experiment [8] it was -8.64%; in experiment [9] it was 2.32%.

In the case of `CC(=O)N1CCCC1c1nccnc1Nc1cccc(C)n1` (centres undefined), the Percent Effect in [1] is -1.59%; in [2], -5.33%; in experiment [3], 11.9%; in experiment [4], 5.31%; with Trypanosoma cruzi, -1.57%; in experiment [5], 0.699%. Moreover, the Percent Effect in experiment [6] was 1.15%; in the experiment listed under Homo sapiens, -9.62%; in experiment [7] it was -1.06%; in experiment [8], 1.28%; in [9] it was 4.34%.

As for `CCC(O)CN1CCN(C(=O)c2cccn2Cc2cccs2)CC1` (centres undefined), the Percent Effect in experiment [1] is -3.15%; in [2], 5.06%; in [3] it was 1.52%; in experiment [4], 11.3%; in the experiment on Trypanosoma cruzi, -2.17%; in experiment [5], 0.38%. For the same compound, the Percent Effect in [6] was -3.03%; in the experiment listed under Homo sapiens, 5.7%; in [7] it was 4.43%; in [8], 11.4%; in [9], -5.26%.

Consider `Cn1ncc2c(=O)[nH]c(N3CCN(C(=O)c4ccsc4)CC3)nc21`, for which the Percent Effect is -5.57% in experiment [1]; 2.7% in experiment [2]; 2.37% in experiment [3]; -0.0131% in experiment [4]; -6.32% in the experiment with Trypanosoma cruzi; 17.2% in experiment [5]. Besides, the Percent Effect in experiment [6] was 3.24%; in the experiment listed under Homo sapiens it was 25%; in experiment [7], -1.48%; in experiment [8], -11.1%; in [9], 1.01%.

Regarding `CN(CCOc1cccc(CN)c1)C1CCOCC1`, the Percent Effect in [1] was 1.04%; in experiment [2], 2.7%; in experiment [3] it was -5.71%; in [4], -2.08%; with Trypanosoma cruzi, 1.54%; in experiment [5] it was -5.24%. The Percent Effect is 7.41% in [6]; -5.29% in the experiment filed under Homo sapiens; 1.59% in experiment [7]; 9.76% in experiment [8]; 13.5% in experiment [9].

For `COCC1CC2(CCN(C(=O)c3ccc(OC)c(Cl)c3)CC2)CO1` (centres undefined), the Percent Effect in experiment [1] is 4.75%; in experiment [2], 15.6%; in experiment [3] it was -2.46%; in experiment [4], -7.51%; in the experiment with Trypanosoma cruzi it was -5.82%; in experiment [5], 9.68%. The Percent Effect in [6] is 13.8%; in the experiment filed under Homo sapiens, 15.9%; in [7] it was -1.06%; in [8] it was 3.85%; in experiment [9] it was -9.46%.

As to `CN(C)C(=O)CN1CCCC2(CCN(c3ccsc3)C2=O)C1` (centres undefined), the Percent Effect in experiment [1] is -1.45%; in experiment [2], 10.7%; in experiment [3], 2.54%; in experiment [4], -9.8%; in the experiment with Trypanosoma cruzi, -5.71%; in experiment [5], 0.233%. The Percent Effect in experiment [6] was 7.84%; in the experiment filed under Homo sapiens it was 14.6%; in experiment [7], -1.06%; in experiment [8] it was -32%; in [9] it was -5.89%.

Turning to `CCN(Cc1ccc(OC)c(F)c1)C(=O)c1ccc(C)[nH]c1=O`, the Percent Effect in experiment [1] is -3.17%; in [2], 10.5%; in experiment [3], 2.62%; in [4], 9.42%; in the experiment on Trypanosoma cruzi, -0.188%; in [5] it was 2.3%. The Percent Effect in [6] is 4.68%; in the experiment filed under Homo sapiens, 8.35%; in experiment [7], 8.33%; in experiment [8] it was 19.5%; in [9] it was -8.67%.

As for `CN(Cc1cn2c(n1)CN(CC1CC1)CC2)Cc1ccco1`, the Percent Effect in [1] was -3.08%; in experiment [2] it was 8%; in [3] it was 16.6%; in experiment [4] it was 0.972%; in the experiment with Trypanosoma cruzi, -3.35%; in experiment [5] it was 0.233%. Also, the Percent Effect in [6] is 1.5%; in the experiment filed under Homo sapiens, 8.85%; in [7] it was 7.45%; in experiment [8], 8.97%; in experiment [9] it was -4.14%.
